High-throughput results from PubChem BioAssay.
NTR1 agonist = activates human neurotensin receptor 1. AID 493036. 0.17% of 330,000 active. activation, % at 20 µM. NTR1-U2OS beta-arrestin-GFP spot imaging, agonist mode;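 active = activation at or above 40% of the spot to cytoplasm intensity ratio, with at least 20 cells analyzed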;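 also: 0% = DMSO without peptide and 100% = 100 nM NTR1 peptide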
Target sequence (P30989 whole entry, looked up): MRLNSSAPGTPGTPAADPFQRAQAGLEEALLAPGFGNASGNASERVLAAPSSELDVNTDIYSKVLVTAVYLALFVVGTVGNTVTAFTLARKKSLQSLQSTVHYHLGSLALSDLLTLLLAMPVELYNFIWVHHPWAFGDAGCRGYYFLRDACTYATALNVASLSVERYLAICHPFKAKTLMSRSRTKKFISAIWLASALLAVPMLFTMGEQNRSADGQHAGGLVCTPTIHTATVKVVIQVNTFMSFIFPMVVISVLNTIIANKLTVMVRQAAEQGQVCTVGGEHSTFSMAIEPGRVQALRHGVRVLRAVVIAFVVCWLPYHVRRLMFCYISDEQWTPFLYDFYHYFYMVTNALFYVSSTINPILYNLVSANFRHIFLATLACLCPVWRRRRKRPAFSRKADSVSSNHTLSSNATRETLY
UBC9 SUMO inh = inhibitors of human SUMOylation (UBC9); inhibition, % at 35 µM; HTRF SUMOylation assay, SAE1/SAE2 + UBC9, in vitro; P63279; 0.36% of 290,000 active; AID 2006; in the data active = inhibition above about 50%, passing the limit was not always enough
Target sequence (P63279 whole entry, looked up): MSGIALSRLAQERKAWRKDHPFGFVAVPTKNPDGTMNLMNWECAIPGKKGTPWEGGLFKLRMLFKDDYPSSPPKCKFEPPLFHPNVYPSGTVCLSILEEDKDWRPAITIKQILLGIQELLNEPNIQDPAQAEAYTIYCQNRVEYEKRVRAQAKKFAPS
Cardio protect = modulators protecting cardiomyocytes from myocardial damage; H9c2 cardiomyocytes, H2O2 injury protection, ATPLite, 2 h; protection from H2O2 cell death, % at 20 µM; 0.63% of 360,000 active;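 active = compounds giving at least 50% protection of heart cells from peroxide-induced death in the single-dose screen, raw or plate-pattern-corrected value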;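 also: 0% = DMSO wells with peroxide and 100% = DMSO wells without peroxide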
ALR inh = human ALR oxidase inhibition via reduced H2O2; P55789; purified ALR, DTT oxidation, H2O2 HRP-luminol luminescence; inhibition, % (test concentration not listed); 3.8% of 290,000 active;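 active = mean replicate inhibition above about 79%, with every replicate also reaching it, limit read from the data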
An asterisk follows results filed as active; ? = inconclusive; / = no result given. A selection: hits, their analogues and other compounds. The true share with any hit is near 3.9%.

SMILES | NTR1 agonist | UBC9 SUMO inh | Cardio protect | ALR inh
Cc1ccc(C(NC(=O)C(C)C)c2cc([N+](=O)[O-])c3cccnc3c2O)cc1 (stereo not given) | 1 | 7 | 51* | /
Cc1noc(C)c1CSCC(=O)Nc1cc(C(F)(F)F)ccc1N1CCCCC1 | 7 | / | -3 | -3
COc1cc(/C=C2\SC(=S)N(CC(=O)O)C2=O)ccc1OC(=O)c1ccco1 | 0 | -4 | -4 | 99*
O=S(=O)(c1ccc(Cl)cc1)c1cnc2ccccc2n1 | 0 | -2 | -13 | 6
Cc1ccc(NC(=S)Nc2cccc3cnccc23)cc1C | 0 | 96 | 1 | -15
C=CCNC(=S)NN(c1ccccc1)c1ccccc1 | 0 | 16 | -2 | 63
Cc1c(O)ccc(C(=O)CN2CCN(Cc3ccc4c(c3)OCO4)CC2)c1O | / | 2 | -8 | -1
CCc1cccc(OCC(=O)Nc2ccc(S(=O)(=O)Nc3onc(C)c3C)cc2)c1 | 0 | 0 | -2 | 95*
O=c1cc(-c2ccccc2)oc2cc(O)c(O)c(O)c12 | 18 | / | 9 | /
O=C1NC(=O)/C(=C/c2cc3c(cc2Br)OCO3)S1 | / | 7 | -5 | 96*
CCN(CC)c1ccc(/C=N\NC(N)=O)cc1 | 2 | -2 | -9 | 99*
O=C(O)/C=C/C(O)c1ccc(Cl)cc1 (stereo not given) | -1 | / | 10 | 3
Cc1cc(N2C(=O)C(O)=C(C(=O)c3cc4ccccc4o3)C2c2ccc(OC(C)C)cc2)no1 (stereo not given) | 0 | -12 | -3 | 96*
Clc1ccccc1CN1CCC(Cc2ccccc2)CC1 | 1 | -12 | 0 | /
Cc1cc(=O)[nH]c(SCC(=O)c2ccc(O)c(O)c2)n1 | 2 | 61 | 3 | 99*
Cc1ccc(NC(=O)Cn2cc(S(=O)(=O)c3ccccc3)c(=O)c3cc(F)ccc32)cc1 | 2 | 23 | 4 | -11
CCOC(=O)c1[nH]c(C)c(C(=O)N2CCN(c3ccccc3)CC2)c1C | -2 | 13 | 3 | 98*
CC(C)(C)C1=Nn2c(nnc2-c2n[nH]c3c2CCC3)SC1 | 3 | 13 | 4 | 44
COc1ccc(NC(=O)CNC(=O)Cn2c(C)cc3ccccc3c2=O)cc1OC | 2 | 3 | -14 | 9
COc1cccc(NC(=O)CNC(=O)c2cccs2)c1 | 0 | -9 | 2 | 1
CCCNC(=O)c1cn(CC)c2cc(N3CCN(C(=O)c4ccco4)CC3)c(F)cc2c1=O | 3 | 18 | 28 | 4
O=C(CN1CCOCCOCCOCC1)Nc1ccccc1 | 2 | 8 | 2 | 1
Cc1nc(N)sc1C(=O)OCC(C)C | 0 | 5 | 3 | 2
CC(Sc1ccc2c(c1)OCCO2)C(=O)Nc1ncc(Cl)cc1Cl (stereo not given) | 4 | -1 | -24 | 99*
Cc1ccc(NC(=S)/C(C#N)=C2/Nc3ccccc3S2)cc1 | / | / | -30 | /
SMILES | NTR1 agonist | UBC9 SUMO inh | Cardio protect | ALR inh
Cc1cc2c(Nc3ccccc3O)ncnc2s1 | / | / | 0 | /
Cc1c(O)c(CN2CCCC2)cc2c3c(c(=O)oc12)CCC3 | 1 | 42 | 8 | /
CC1Oc2ccccc2N(CC(=O)N2CCCCCC2)C1=O (stereo not given) | 2 | 6 | 0 | /
CCN(C(=O)COC(=O)/C=C/c1ccc(O)c(OC)c1)C1CCS(=O)(=O)C1 (stereo not given) | 2 | 23 | 1 | 98*
O=C(CCC(=O)N1CCN(C2CCCCC2)CC1)Nc1nnc(C(F)(F)F)s1 | 0 | 3 | 65* | 1
O=[n+]1cc(-c2cc3ccccc3o2)n([O-])c2c1CCCC2 | 0 | 0 | -2 | 98*
Fc1ccc(Br)cc1C1C=C(c2ccc(Br)cc2)Nc2ncnn21 (stereo not given) | 2 | 23 | 4 | 90*
COc1ccccc1N=c1oc2cc(O)ccc2cc1C(=O)NCC1CCCO1 (stereo not given) | 7 | -3 | 5 | 92*
Cc1ccc(S(=O)(=O)N(CC(=O)N/N=C\c2cccs2)c2cccc3cccnc23)cc1 | 2 | 10 | 1 | /
c1csc(CNc2nc(-c3cccs3)nc3ccccc23)c1 | 18 | 13 | 0 | 96*
COc1ccc(/C=N/NC(=O)CSCC(=O)Nc2ccccc2)cc1 | 2 | 24 | 5 | -5
Cc1ccn2cc(-c3cccc([N+](=O)[O-])c3)nc2c1 | 4 | 13 | -8 | 91*
CN1CC(=O)N2C(c3ccc(Cl)cc3)c3[nH]c4ccccc4c3C[C@H]2C1=O (stereo not given in full) | 2 | -15 | 44 | 99*
CCN(CC)CCNC(=O)c1cn(CC)c2cc(N3CCN(C)CC3)c(F)cc2c1=O | -1 | 18 | 1 | -29
Oc1c(Cl)cc(Cl)cc1C=Nc1ccc(N2CCOCC2)cc1 | 1 | -7 | 65* | 23
Cc1ccc(/C=C/C(=O)NCc2ccc3c(c2)OCO3)o1 | 1 | 0 | 8 | 92*
COc1ccc(-c2cn[nH]c2N)cc1 | -1 | 18 | 5 | 91*
O=C(CSCc1ccc([N+](=O)[O-])cc1)NC1CCCCCC1 | 1 | 21 | 4 | 99*
Nc1cccc(-c2nc3ccccc3s2)c1 | 0 | 32 | -19 | 99*
Cc1ccc2nc(/C(C#N)=C/c3ccc(O)c(O)c3)[nH]c2c1 | 0 | -4 | 71* | 89*
O=C(NCc1ccccc1)/C(=C/c1ccccc1)NC(=O)c1ccco1 | -2 | -5 | 3 | -3
O=C(CSc1ccccc1)N1CCN(c2ccccc2)CC1 | -1 | -18 | 6 | 11
Cn1nc(C(=O)Nc2ccccc2N2CCCC2)c2ccccc2c1=O | 4 | 1 | 22 | 92*
CCn1c(CSCc2ccc(Cl)cc2)n[nH]c1=S | 4 | 4 | -3 | -3
COc1cc(C)c(N)cc1C(C)C | 2 | -9 | 1 | 98*
SMILES | NTR1 agonist | UBC9 SUMO inh | Cardio protect | ALR inh
Cc1cccc(/N=C/c2c(O)cc(C)oc2=O)n1 | -1 | 4 | -5 | -4
COc1ccc(C(=O)c2ccc(Cl)c([N+](=O)[O-])c2)cc1 | -1 | -2 | -6 | 97*
CC(C)C[C@H](NC(=O)c1nc[nH]c1C(=O)N[C@@H](CC(C)C)C(=O)OC(C)(C)C)C(=O)OC(C)(C)C | 27 | -35 | 4 | 1
COc1ccc(C2C3=C(Nc4ncnn42)c2ccccc2CCC3)cc1 (stereo not given) | -1 | 19 | 5 | 0
Cc1ccn2c(=O)nc(SCC(=O)Nc3ccc4c(c3)OCO4)nc2c1 | -1 | / | 1 | ?
Oc1ccc(N2CCN(Cc3nc4ccccc4[nH]3)CC2)cc1 | 0 | 14 | 0 | 99*
Cc1ccc(NC(=O)CS(=O)Cc2nc(-c3ccc(C)cc3)oc2C)cc1 (stereo not given) | -1 | 12 | -14 | 99*
O=C(NNc1nc2c(F)cc(F)cc2s1)C1COc2ccccc2O1 (stereo not given) | 0 | -16 | 6 | /
Cc1ccc(Nc2c(F)c(F)c(F)c(F)c2C(=O)O)cc1 | 1 | -14 | 0 | 87*
S=c1[nH]nc(-c2ccncc2)n1/N=C/C=C/c1ccco1 | 2 | 91* | 5 | 65
CN1C(=O)NC(c2ccc(Cl)cc2)C2=C1CC(C)(C)CC2=O (stereo not given) | 0 | 6 | 7 | 94*
Cc1ccc(NC(=O)NNC(=O)c2ccc3c(c2)NC(=O)C(C)(C)O3)cc1 | 0 | -11 | 4 | /
CCN(CCCNC(=O)C1CCN(S(=O)(=O)CC)CC1)c1cccc(C)c1 | 0 | 25 | -5 | 99*
